Test results from PubChem BioAssay (NCATS).
Where “and” joins values, the source holds several entries; their conditions need not be identical. Equal values may be shown once. Results filed as inconclusive are left out. Calls of active or inactive are those of the source. Unless noted, calls follow the shape of the dose curve; as a rule, active = well fitted curve in the direction sought with a large enough effect; inconclusive = small, poorly fitted or top-dose-only effect, or another doubt; inactive = no such curve, though single readings can be large; an effect the other way counts as inactive or inconclusive.

Key:
[1] = qHTS assay for small molecule disruptors of the mitochondrial membrane potential - 5 hr assay (AID 651755; calls by dose curve; also: % is scaled to controls: 0 for no effect and ±100 for the full control effect; nearly all actives have a fitted effect of over 40% in size)
Procedure, shortened: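 HepG2 cells, attached overnight at 37C, were exposed to compound or DMSO for 5 hr at 37C, 5% CO2. Mito-MPS dye was then added for 30 min, and fluorescence read at 490/535 nm (monomers) and 540/590 nm (aggregates).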

[2] = molecular target: Tumor necrosis factor (Homo sapiens) (UniProt P01375); assay: qHTS assay to identify small molecules that stimulate Tumor Necrosis Factor-alpha (TNF-alpha) secretion (AID 651757; active = well fitted curve in the direction sought with a large enough effect in the signal ratio; the % refers to the signal ratio; also: 0% is about no effect)
Procedure, shortened: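 THP-1 cells were exposed to compounds for 17 hrs at 37 C, after which secreted TNF-alpha was measured by homogeneous HTRF (TR-FRET) using cryptate- and XL665-labeled anti-TNF-alpha antibodies, read after 3 hr at room temperature.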

[3] = qHTS assay for environmental chemicals that activate the Aryl hydrocarbon Receptor (AhR) signaling pathway (AID 651777); settings: 1A2-DRE human hepatoma cells, luciferase, 24 h; activation: active compounds read high; also: % of control where 0% means no effect; nearly all actives have a fitted effect of over 15% in size
Procedure, shortened: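 Luminescence (One-Glo, 30 min, room temperature) reports AhR-driven luciferase in stably transfected human hepatoma cells bearing DRE and CYP1A2 promoter. Cells (1,200/well) were treated with compound for 24 hr at 37 C in qHTS format.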

[4] = molecular target: Peroxisome proliferator-activated receptor alpha (Homo sapiens) (UniProt Q07869); assay: qHTS assay for small molecule agonists of the peroxisome proliferator-activated receptor alpha (PPARalpha) signaling pathway (AID 651778); settings: PathHunter PPARalpha complementation, chemiluminescence, 6 h; active compounds read high; also: % of control where 0% means no effect
Procedure, shortened: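 Cells plated at 2,000/well and held overnight at 37 C, 5% CO2, then compound added by pin tool for 6 hr; after PathHunter detection reagent and 60 min at room temperature, chemiluminescence from enzyme complementation was read.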

[5] = qHTS assay for small molecule agonists of the antioxidant response element (ARE) signaling pathway measured by Nrf2-dependant transcriptional activity (AID 720636; active = well fitted curve in the direction sought with a large enough effect in the repeat runs; an effect the other way counts as inactive or inconclusive; also: % of control where 0% means no effect)
Procedure, shortened: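 Nrf2-dependent transcription read as ONE-Glo luciferase signal from ARE-luc HepG2 reporter cells after 16 hr compound treatment at 37 C, 5% CO2, in assay medium with 1% dialyzed FBS.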

[6] = qHTS assay for small molecule antagonists of the retinoid-related orphan receptor gamma (ROR-gamma) signaling pathway - cell viability counter screen (AID 720652; active = well fitted curve in the direction sought with a large enough effect in the repeat runs; an effect the other way counts as inactive or inconclusive;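 also: series mostly up to about 92 µM; compound exposure lasted 16 hr before ATP read; % is scaled to controls: 0 for no effect and ±100 for the full control effect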)
Procedure, shortened: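 Counter screen in CHO cells carrying TET-inducible ROR-gamma and an ROR response element-luciferase reporter; cells plated 5 hr, compound pinned, doxycycline added, then 16 hr at 37 C. Viability read as intracellular ATP by CellTiter-Glo luminescence.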

[7] = qHTS assay for small molecule agonists of the antioxidant response element (ARE) signaling pathway measured by Nrf2-dependant transcriptional activity - cell viability counter screen (AID 720653; active = well fitted curve in the direction sought with a large enough effect in the repeat runs; an effect the other way counts as inactive or inconclusive; also: % is scaled to controls: 0 for no effect and ±100 for the full control effect); settings: ARE-bla HepG2 viability, CellTiter-Glo ATP luminescence, 16 h; active compounds read low
Procedure, shortened: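 ARE-bla HepG2 cells (2,000/well) rested 5 hrs at 37C/5% CO2, then exposed to compounds in DMSO for 16 hrs. Viability was read in the same wells as intracellular ATP by luminescence, 30 min at room temperature after reagent addition.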

[8] = qHTS assay for cell viability of HEK293 cells (AID 743288); settings: ATP luminescence (CellTiter-Glo), 18 h, active compounds read low; also: % is scaled to controls: 0 for no effect and ±100 for the full control effect; nearly all actives have a fitted effect of over 50% in size
Procedure, shortened: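 Parental HEK293 cells, 2,000 per well, preincubated at least 5 h at 37 C, then exposed to compounds in DMSO for 18 h at 37 C. Viability by CellTiter-Glo ATP luminescence after 30 min at room temperature.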

[9] = molecular target: Nuclear receptor ROR-gamma (Homo sapiens) (UniProt P51449); assay: qHTS assay for small molecule antagonists of the retinoid-related orphan receptor gamma (ROR-gamma) signaling pathway (AID 651802); also: series mostly up to about 92 µM; % is scaled to controls: 0 for no effect and ±100 for the full control effect; nearly all actives have a fitted effect of over 60% in size
Procedure, shortened: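 CHO cells carrying TET-inducible ROR-gamma and an ROR response element–luciferase reporter were exposed to compound, then induced with doxycycline. After 16hr at 37C, luminescence was read; lower signal indicates antagonism.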

Nuclear receptor ROR-gamma (Homo sapiens), sequence (P51449 whole entry, looked up): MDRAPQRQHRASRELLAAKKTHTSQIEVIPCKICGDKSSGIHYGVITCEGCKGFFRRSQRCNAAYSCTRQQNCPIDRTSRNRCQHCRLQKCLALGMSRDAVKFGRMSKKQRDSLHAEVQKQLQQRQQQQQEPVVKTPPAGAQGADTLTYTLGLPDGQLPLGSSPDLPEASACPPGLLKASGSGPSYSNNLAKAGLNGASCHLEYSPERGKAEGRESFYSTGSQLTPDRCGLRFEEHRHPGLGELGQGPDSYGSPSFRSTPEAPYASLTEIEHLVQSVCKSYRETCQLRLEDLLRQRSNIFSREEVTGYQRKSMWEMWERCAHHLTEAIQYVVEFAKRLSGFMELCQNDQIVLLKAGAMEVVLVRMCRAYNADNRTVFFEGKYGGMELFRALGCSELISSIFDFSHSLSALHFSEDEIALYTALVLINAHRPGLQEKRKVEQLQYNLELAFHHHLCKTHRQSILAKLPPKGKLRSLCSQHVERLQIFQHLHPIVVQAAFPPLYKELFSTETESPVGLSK
Tumor necrosis factor (Homo sapiens), sequence (P01375 whole entry, looked up): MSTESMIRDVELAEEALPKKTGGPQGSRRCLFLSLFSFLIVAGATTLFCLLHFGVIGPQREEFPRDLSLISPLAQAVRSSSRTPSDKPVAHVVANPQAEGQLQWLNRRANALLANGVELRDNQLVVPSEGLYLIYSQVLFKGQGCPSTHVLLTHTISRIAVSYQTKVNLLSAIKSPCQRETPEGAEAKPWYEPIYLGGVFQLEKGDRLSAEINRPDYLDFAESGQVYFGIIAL
Peroxisome proliferator-activated receptor alpha (Homo sapiens), sequence (Q07869 whole entry, looked up): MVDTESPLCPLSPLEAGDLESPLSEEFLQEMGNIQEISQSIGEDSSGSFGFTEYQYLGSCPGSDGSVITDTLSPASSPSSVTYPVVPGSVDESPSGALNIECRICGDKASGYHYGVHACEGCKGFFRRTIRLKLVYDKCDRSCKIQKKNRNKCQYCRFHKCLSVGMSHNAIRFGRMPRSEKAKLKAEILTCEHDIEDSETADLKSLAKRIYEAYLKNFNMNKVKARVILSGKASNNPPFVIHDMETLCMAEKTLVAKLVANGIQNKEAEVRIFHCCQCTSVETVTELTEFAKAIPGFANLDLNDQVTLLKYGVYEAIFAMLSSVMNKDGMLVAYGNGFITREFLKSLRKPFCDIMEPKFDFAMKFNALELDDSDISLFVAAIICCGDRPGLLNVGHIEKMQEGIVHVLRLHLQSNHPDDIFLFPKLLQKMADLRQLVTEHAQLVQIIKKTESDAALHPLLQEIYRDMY

CC/C=C/C#N
inactive: Potency [1] | Potency [2] | activation [3] -1.16% | max response [4] 9.19% | outcome [5] | Potency [6] | max response [7] 1.63% | max response [8] 5.67%

NC(=O)c1ccccc1[N+](=O)[O-]
inactive: Potency [1] | Potency [2] | activation [3] -0.127% | Potency [9] | outcome [5] | Potency [6] | max response [7] -0.414% | max response [8] 7.1%

CNC(=O)N(c1ccccc1)c1ccccc1
inactive: Potency [1] | Potency [2] | activation [3] -0.495% | max response [4] -2.12% | outcome [5] | max response [8] 1.15%

c1ccc2n[nH]nc2c1
inactive: Potency [1] | Potency [2] | activation [3] 0.556% | Potency [9] | outcome [5] | Potency [6] | max response [7] 3.37% | max response [8] -14.1%

O=P(O)(OCc1ccccc1)OCc1ccccc1
inactive: Potency [1] | Potency [2] | activation [3] 1.44% | max response [4] 1.76% | outcome [5] | Potency [6] | max response [7] 2.28% | max response [8] -11.9%

CCCCC(=O)N(C)C
inactive: Potency [1] | Potency [2] | activation [3] 1.62% | Potency [9] | outcome [5] | Potency [6] | max response [7] -1.17% | max response [8] -5.96%

O=C(O)c1ccc(CO)o1
inactive: Potency [1] | Potency [2] | activation [3] -0.734% | Potency [9] | outcome [5] | Potency [6] | max response [7] -10.4% | max response [8] 11.8%

CC=C(Cl)Cl
inactive: Potency [1] | Potency [2] | activation [3] -0.394% | Potency [9] | outcome [5] | Potency [6] | max response [7] -6.27% | max response [8] 5.81%

CC(=O)c1cccc([N+](=O)[O-])c1
inactive: Potency [1] | Potency [2] | activation [3] 1.48% | max response [4] 0.67% | outcome [5] | Potency [6] | max response [7] 17.8% | max response [8] -8.78%

Cc1ccc2ncccc2c1
inactive: Potency [1] | Potency [2] | activation [3] 3.02% | max response [4] -2.02% | Potency [9] | outcome [5] | max response [7] 5.85% | max response [8] -3.3%

c1ccc2c(c1)ccc1ncccc12
inactive: Potency [1] | Potency [2] | activation [3] 3.95% | max response [4] -1.09% | outcome [5] | max response [7] -7.13% | max response [8] 0.663%

CCOC(=O)C(C)C(C)=O (centres undefined)
inactive: Potency [1] | Potency [2] | activation [3] 0.277% | max response [4] -3.29% | outcome [5] | Potency [6] | max response [7] -7.43% | max response [8] 2.57%

CC(=O)Nc1cccc(N)c1
inactive: Potency [1] | Potency [2] | activation [3] -0.0665% | max response [4] -7.63% | Potency [9] | outcome [5] | max response [7] 1.46% | max response [8] 8.3%

CC(=O)OC(C)=O
inactive: Potency [1] | Potency [2] | activation [3] 1.76% | Potency [9] | outcome [5] | Potency [6] | max response [7] 5.05% | max response [8] 3.19%

Cc1cc(C)cc(O)c1
inactive: Potency [1] | Potency [2] | activation [3] -0.55% | Potency [9] | outcome [5] | Potency [6] | max response [7] -0.981% | max response [8] -5.39%

C=C(C)C(=O)OCC(C)C
inactive: Potency [1] | Potency [2] | activation [3] -0.68% | max response [4] -4.6% | Potency [9] | outcome [5] | max response [7] -3.35% | max response [8] 2.75%

CCCCCO
inactive: Potency [1] | Potency [2] | activation [3] 0.0119% | max response [4] -2.11% | Potency [9] | outcome [5] | Potency [6] | max response [8] 0.87%

O=C1C=CCCC1
inactive: Potency [1] | Potency [2] | activation [3] 0.397% | Potency [9] | outcome [5] | Potency [6] | max response [7] 4.99% | max response [8] -6.57%

N#CCc1ccccc1[N+](=O)[O-]
inactive: Potency [1] | Potency [2] | activation [3] 4.16% | max response [4] -3.4% | Potency [9] | outcome [5] | max response [7] 3.79% | max response [8] -6.51%

O=CNc1ccccc1
inactive: Potency [1] | Potency [2] | activation [3] -0.556% | max response [4] -2.49% | Potency [9] | outcome [5] | Potency [6] | max response [8] -2.01%

CCC(O)C(C)(C)C (centres undefined)
inactive: Potency [1] | Potency [2] | activation [3] 0.48% | max response [4] -0.805% | Potency [9] | outcome [5] | max response [7] -4.91% | max response [8] -6.59%

C=CCCCCCC
inactive: Potency [1] | Potency [2] | activation [3] 0.992% | Potency [9] | outcome [5] | Potency [6] | max response [7] -7.1% | max response [8] 3.39%

S=C([S-])NCCNC(=S)[S-].[Zn+2]
inactive: Potency [1] | Potency [2] | activation [3] 0.897% and 8.85% and 0.332% | max response [4] -15.1% and -9.87% and -6.7% | Potency [9] | Potency [6] | max response [7] -3.47% and -31.7% and -9.84% | max response [8] 1.36% and -44.1% and -10.7%

CCCCCCCCCCCCOCC1CO1 (centres undefined)
inactive: Potency [1] | Potency [2] | activation [3] 0.152% | Potency [9] | outcome [5] | Potency [6] | max response [7] 2.47% | max response [8] -5.24%
